Counter-ions that a name gives are not always drawn.
What follows are compounds tested on U-2932 (assay: growth inhibition by drug alone (1 - RLU/untreated control) (fraction); higher = stronger inhibition). Details: 1000 nM; time (day): 3; 177Lu-lilotomab satetraxetan 0 ug/ml.
How it was run: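 RIVA or U-2932 cells, untreated or pretreated 18 h with a radiolabelled anti-CD37 antibody conjugate (~600 MBq/mg; 0.5 µg/ml RIVA, 1 µg/ml U-2932), were washed and seeded at 3,000 cells/well on plates pre-printed with the Selleck Cambridge Cancer Compound library. Doses were 10/100 nM (RIVA) or 10/1,000 nM (U-2932). RealTime-Glo luminescence was read daily from day 3 after 1 h at 37°C. Growth inhibition is 1 − RLU/mean of 48 untreated no-drug wells per plate.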
With `Nc1cc(C(F)(F)F)c(-c2cc(N3CCOCC3)nc(N3CCOCC3)n2)cn1` the “growth inhibition by drug alone” value was 0.632.
With `CC(C)(C)c1ccc(S(=O)(=O)/C=C/C#N)cc1` the “growth inhibition by drug alone” value was 0.386.
In the case of `C[C@]1(c2nc3c(C(N)=O)cccc3[nH]2)CCCN1` [ABT-888 (Veliparib)], the “growth inhibition by drug alone” value is reported as -0.0937.
For `Cc1ccc(NC(=O)c2ccc(CN3CC[C@H](N(C)C)C3)c(C(F)(F)F)c2)cc1Nc1nccc(-c2cncnc2)n1` [Bafetinib (INNO-406)], the “growth inhibition by drug alone” value was 0.0275.
`C[C@]12CC[C@@H]3c4ccc(O)cc4CC[C@H]3[C@@H]1CCC2=O` [Estrone] was tested, and the “growth inhibition by drug alone” value was 0.0954.
For `O=C(c1ccc(OCCN2CCCCC2)cc1)c1c(-c2ccc(O)cc2)sc2cc(O)ccc12` [Evista (Raloxifene Hydrochloride)], the “growth inhibition by drug alone” value was -0.0629.
In the case of `CCN(CC)CCNC(=O)c1c(C)[nH]c(/C=C2\C(=O)Nc3ccc(F)cc32)c1C` [Sunitinib Malate (Sutent)], the “growth inhibition by drug alone” value is reported as -0.0117.
With `CCOc1ccc(Nc2nc(-c3c(C)nc4ccccn34)cs2)cc1` the “growth inhibition by drug alone” value was 0.961.
For `C=CC(=O)N1CCC[C@@H](n2nc(-c3ccc(Oc4ccccc4)cc3)c3c(N)ncnc32)C1`, the “growth inhibition by drug alone” value was 0.502.
In the case of `CS(=O)(=O)c1cccc(CNc2nc(Nc3ccc4c(c3)CCC(=O)N4)ncc2C(F)(F)F)c1`, the “growth inhibition by drug alone” value is reported as -0.0504.
For `CC(NC(=O)c1ccccc1/N=C/c1c(O)ccc2ccccc12)c1ccccc1` (stereo unspecified) [Sirtinol], the “growth inhibition by drug alone” value was 0.00453.
`CN(Cc1cnc2nc(N)nc(N)c2n1)c1ccc(C(=O)N[C@@H](CCC(=O)O)C(=O)O)cc1` [Abitrexate (Methotrexate)] was tested, and the “growth inhibition by drug alone” value was 0.866.
With `OCCn1cc(-c2cnc3nnn(Cc4ccc5ncccc5c4)c3n2)cn1` the “growth inhibition by drug alone” value was -0.178.
With `COc1cc(Nc2ncc(F)c(Nc3ccc4c(n3)NC(=O)C(C)(C)O4)n2)cc(OC)c1OC` [R406(free base)] the “growth inhibition by drug alone” value was 0.0655.
With `COc1cccc2c1C(=O)c1c(O)c3c(c(O)c1C2=O)C[C@@](O)(C(=O)CO)C[C@@H]3O[C@H]1C[C@H](N)[C@H](O)[C@H](C)O1` [Doxorubicin (Adriamycin)] the “growth inhibition by drug alone” value was 0.974.
In the case of `CN(NC(=O)CC(=O)NN(C)C(=S)c1ccccc1)C(=S)c1ccccc1` [Elesclomol], the “growth inhibition by drug alone” value is reported as 0.982.
With `CN(C)CCOc1ccc(/C(=C(/CCCl)c2ccccc2)c2ccccc2)cc1` [Toremifene Citrate (Fareston, Acapodene)] the “growth inhibition by drug alone” value was 0.104.
For `CN1CCN(CCOc2cc(OC3CCOCC3)c3c(Nc4c(Cl)ccc5c4OCO5)ncnc3c2)CC1` [Saracatinib (AZD0530)], the “growth inhibition by drug alone” value was -0.139.
For `CC(C)C[C@H](NC(=O)[C@H](Cc1ccccc1)NC(=O)c1cnccn1)B(O)O` [Bortezomib (Velcade)], the “growth inhibition by drug alone” value was 0.985.
In the case of `Cn1cncc1[C@@](N)(c1ccc(Cl)cc1)c1ccc2c(c1)c(-c1cccc(Cl)c1)cc(=O)n2C` [Tipifarnib (Zarnestra)], the “growth inhibition by drug alone” value is reported as 0.757.
With `COC(=O)c1ccc2c(C(=Nc3ccc(N(C)C(=O)CN4CCN(C)CC4)cc3)c3ccccc3)c(O)[nH]c2c1` [BIBF1120 (Vargatef)] the “growth inhibition by drug alone” value was -0.121.
For `CC[C@@H]1/C=C(\C)C[C@H](C)C[C@H](OC)[C@H]2O[C@@](O)(C(=O)C(=O)N3CCCC[C@H]3C(=O)O[C@H](/C(C)=C/[C@@H]3CC[C@H](Cl)[C@H](OC)C3)[C@H](C)[C@@H](O)CC1=O)[C@H](C)C[C@@H]2OC` [Pimecrolimus], the “growth inhibition by drug alone” value was 0.139.
`CN(C)CCOc1ccc(-c2nc(-c3ccncc3)c(-c3ccc4c(c3)CC/C4=N\O)[nH]2)cc1` was tested, and the “growth inhibition by drug alone” value was 0.104.
`COc1ccc(CCN2CCN(CCCc3ccccc3)CC2)cc1OC` was tested, and the “growth inhibition by drug alone” value was -0.032.
In the case of `CNC(=O)c1cc(Oc2ccc(NC(=O)Nc3cc(C(C)(C)C)nn3-c3ccc4ncccc4c3)c(F)c2)ccn1` [DCC-2036 (Rebastinib)], the “growth inhibition by drug alone” value is reported as 0.0869.
`CCC(C)(C)C(=O)O[C@H]1C[C@@H](C)C=C2C=C[C@H](C)[C@H](CC[C@@H]3C[C@@H](O)CC(=O)O3)[C@H]21` [Simvastatin (Zocor)] was tested, and the “growth inhibition by drug alone” value was -0.019.
For `CCc1ccc(CCOc2ccc(CC3SC(=O)NC3=O)cc2)nc1` (stereo unspecified) [Pioglitazone (Actos)], the “growth inhibition by drug alone” value was -0.0965.
`O=C(O)C(Cc1c[nH]c2ccccc12)N1C(=O)c2ccccc2C1=O` (stereo unspecified) was tested, and the “growth inhibition by drug alone” value was -0.0782.

Same assay, conditions: 1000 nM; time (day): 4; 177Lu-lilotomab satetraxetan 0 ug/ml
In the case of `Nc1nc2[nH]cc(CCc3ccc(C(=O)N[C@@H](CCC(=O)O)C(=O)O)cc3)c2c(=O)[nH]1` [Pemetrexed], the “growth inhibition by drug alone” value is reported as 0.948.
For `COc1cc2nccc(Oc3ccc(NC(=O)Nc4cc(C)on4)c(Cl)c3)c2cc1OC` [Tivozanib (AV-951)], the “growth inhibition by drug alone” value was 0.0968.
In the case of `CCC(=O)N1CCN(c2ccc(-n3c(=O)ccc4cnc5ccc(-c6cnc7ccccc7c6)cc5c43)cc2C(F)(F)F)CC1` [Torin 1], the “growth inhibition by drug alone” value is reported as 0.883.
In the case of `COc1cccc2c1C(=O)c1c(O)c3c(c(O)c1C2=O)C[C@@](O)(C(=O)CO)C[C@@H]3O[C@H]1C[C@H](N)[C@@H](O)[C@H](C)O1` [Epirubicin Hydrochloride], the “growth inhibition by drug alone” value is reported as 0.964.
With `Clc1ccc(Nc2nnc(Cc3ccncc3)c3ccccc23)cc1` [Vatalanib dihydrochloride (PTK787)] the “growth inhibition by drug alone” value was 0.0478.
In the case of `COc1cc2nccc(Oc3ccc(NC(=O)C4(C(=O)Nc5ccc(F)cc5)CC4)cc3)c2cc1OC` [XL-184 free base (Cabozantinib)], the “growth inhibition by drug alone” value is reported as 0.105.
For `C[C@@H](O[C@H]1OCCN(Cc2n[nH]c(=O)[nH]2)[C@H]1c1ccc(F)cc1)c1cc(C(F)(F)F)cc(C(F)(F)F)c1` [Aprepitant (MK-0869)], the “growth inhibition by drug alone” value was -0.0282.
In the case of `COc1cc2c(cc1O)CC[C@@H]1[C@@H]2CC[C@]2(C)[C@@H](O)CC[C@@H]12` [2-Methoxyestradiol], the “growth inhibition by drug alone” value is reported as 0.771.
In the case of `CNCc1ccc(-c2[nH]c3cc(F)cc4c3c2CCNC4=O)cc1`, the “growth inhibition by drug alone” value is reported as 0.0462.
In the case of `CC[C@@]1(O)C(=O)OCc2c1cc1n(c2=O)Cc2cc3c(CN(C)C)c(O)ccc3nc2-1` [Topotecan HCl], the “growth inhibition by drug alone” value is reported as 0.969.
`Nc1cc(C(F)(F)F)c(-c2cc(N3CCOCC3)nc(N3CCOCC3)n2)cn1` was tested, and the “growth inhibition by drug alone” value was 0.62.
With `CC(C)(C)c1ccc(S(=O)(=O)/C=C/C#N)cc1` the “growth inhibition by drug alone” value was 0.401.
For `C[C@]1(c2nc3c(C(N)=O)cccc3[nH]2)CCCN1` [ABT-888 (Veliparib)], the “growth inhibition by drug alone” value was -0.0475.
With `Cc1ccc(NC(=O)c2ccc(CN3CC[C@H](N(C)C)C3)c(C(F)(F)F)c2)cc1Nc1nccc(-c2cncnc2)n1` [Bafetinib (INNO-406)] the “growth inhibition by drug alone” value was -0.0147.
In the case of `C[C@]12CC[C@@H]3c4ccc(O)cc4CC[C@H]3[C@@H]1CCC2=O` [Estrone], the “growth inhibition by drug alone” value is reported as 0.046.
For `O=C(c1ccc(OCCN2CCCCC2)cc1)c1c(-c2ccc(O)cc2)sc2cc(O)ccc12` [Evista (Raloxifene Hydrochloride)], the “growth inhibition by drug alone” value was -0.0257.
`CCN(CC)CCNC(=O)c1c(C)[nH]c(/C=C2\C(=O)Nc3ccc(F)cc32)c1C` [Sunitinib Malate (Sutent)] was tested, and the “growth inhibition by drug alone” value was -0.00484.
In the case of `CCOc1ccc(Nc2nc(-c3c(C)nc4ccccn34)cs2)cc1`, the “growth inhibition by drug alone” value is reported as 0.972.
With `C=CC(=O)N1CCC[C@@H](n2nc(-c3ccc(Oc4ccccc4)cc3)c3c(N)ncnc32)C1` the “growth inhibition by drug alone” value was 0.623.
`CS(=O)(=O)c1cccc(CNc2nc(Nc3ccc4c(c3)CCC(=O)N4)ncc2C(F)(F)F)c1` was tested, and the “growth inhibition by drug alone” value was -0.0365.
For `CC(NC(=O)c1ccccc1/N=C/c1c(O)ccc2ccccc12)c1ccccc1` (stereo unspecified) [Sirtinol], the “growth inhibition by drug alone” value was 0.0486.
`CN(Cc1cnc2nc(N)nc(N)c2n1)c1ccc(C(=O)N[C@@H](CCC(=O)O)C(=O)O)cc1` [Abitrexate (Methotrexate)] was tested, and the “growth inhibition by drug alone” value was 0.93.
In the case of `OCCn1cc(-c2cnc3nnn(Cc4ccc5ncccc5c4)c3n2)cn1`, the “growth inhibition by drug alone” value is reported as -0.0659.
`COc1cc(Nc2ncc(F)c(Nc3ccc4c(n3)NC(=O)C(C)(C)O4)n2)cc(OC)c1OC` [R406(free base)] was tested, and the “growth inhibition by drug alone” value was 0.0291.
For `COc1cccc2c1C(=O)c1c(O)c3c(c(O)c1C2=O)C[C@@](O)(C(=O)CO)C[C@@H]3O[C@H]1C[C@H](N)[C@H](O)[C@H](C)O1` [Doxorubicin (Adriamycin)], the “growth inhibition by drug alone” value was 0.983.
With `CN(NC(=O)CC(=O)NN(C)C(=S)c1ccccc1)C(=S)c1ccccc1` [Elesclomol] the “growth inhibition by drug alone” value was 0.982.
In the case of `CN(C)CCOc1ccc(/C(=C(/CCCl)c2ccccc2)c2ccccc2)cc1` [Toremifene Citrate (Fareston, Acapodene)], the “growth inhibition by drug alone” value is reported as 0.101.
For `CN1CCN(CCOc2cc(OC3CCOCC3)c3c(Nc4c(Cl)ccc5c4OCO5)ncnc3c2)CC1` [Saracatinib (AZD0530)], the “growth inhibition by drug alone” value was -0.146.
With `CC(C)C[C@H](NC(=O)[C@H](Cc1ccccc1)NC(=O)c1cnccn1)B(O)O` [Bortezomib (Velcade)] the “growth inhibition by drug alone” value was 0.984.
In the case of `Cn1cncc1[C@@](N)(c1ccc(Cl)cc1)c1ccc2c(c1)c(-c1cccc(Cl)c1)cc(=O)n2C` [Tipifarnib (Zarnestra)], the “growth inhibition by drug alone” value is reported as 0.8.
`COC(=O)c1ccc2c(C(=Nc3ccc(N(C)C(=O)CN4CCN(C)CC4)cc3)c3ccccc3)c(O)[nH]c2c1` [BIBF1120 (Vargatef)] was tested, and the “growth inhibition by drug alone” value was -0.0853.
For `CC[C@@H]1/C=C(\C)C[C@H](C)C[C@H](OC)[C@H]2O[C@@](O)(C(=O)C(=O)N3CCCC[C@H]3C(=O)O[C@H](/C(C)=C/[C@@H]3CC[C@H](Cl)[C@H](OC)C3)[C@H](C)[C@@H](O)CC1=O)[C@H](C)C[C@@H]2OC` [Pimecrolimus], the “growth inhibition by drug alone” value was 0.29.
For `CN(C)CCOc1ccc(-c2nc(-c3ccncc3)c(-c3ccc4c(c3)CC/C4=N\O)[nH]2)cc1`, the “growth inhibition by drug alone” value was 0.0148.
For `COc1ccc(CCN2CCN(CCCc3ccccc3)CC2)cc1OC`, the “growth inhibition by drug alone” value was -0.091.
In the case of `CNC(=O)c1cc(Oc2ccc(NC(=O)Nc3cc(C(C)(C)C)nn3-c3ccc4ncccc4c3)c(F)c2)ccn1` [DCC-2036 (Rebastinib)], the “growth inhibition by drug alone” value is reported as 0.114.
`CCC(C)(C)C(=O)O[C@H]1C[C@@H](C)C=C2C=C[C@H](C)[C@H](CC[C@@H]3C[C@@H](O)CC(=O)O3)[C@H]21` [Simvastatin (Zocor)] was tested, and the “growth inhibition by drug alone” value was -0.0256.
In the case of `CCc1ccc(CCOc2ccc(CC3SC(=O)NC3=O)cc2)nc1` (stereo unspecified) [Pioglitazone (Actos)], the “growth inhibition by drug alone” value is reported as -0.0693.
In the case of `O=C(O)C(Cc1c[nH]c2ccccc12)N1C(=O)c2ccccc2C1=O` (stereo unspecified), the “growth inhibition by drug alone” value is reported as -0.0484.
